Source: the supplement of paper PMC12669032
Unmarked numbers belong to inactive results.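 The calls were made as follows: active = AUC reduced over 20% with Padj below 0.05 in at least 2 of 3 replicates; inactive = otherwise.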

What was measured:
Assay in all cases: growth AUC relative to DMSO control (median of replicates) (fraction); higher = more growth (less inhibition), active = hit call of the paper
Details in all cases: 20 µM; 24 h
Akkermansia muciniphila = test system: Akkermansia muciniphila
In short: (§1)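 Gut bacterial monocultures in mGAM were treated with 20 µM compound (1% DMSO) and grown anaerobically at 37 °C in round-bottom 96-well plates from OD600 0.05. OD600 was read hourly for 24 h, with the minimum OD set to 0. Area under the growth curve was normalised to the plate median of solvent-only wells, or to row and column medians on the industrial chemical plate. Each value is the median of three biological replicates, each grown on a separate day.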

Bacteroides caccae = test system: Bacteroides caccae
In short: as §1

Bacteroides clarus = test system: Bacteroides clarus
In short: as §1

Bacteroides dorei = test system: Bacteroides dorei
In short: as §1

Bacteroides stercoris = test system: Bacteroides stercoris
In short: as §1

[1] = test system: Bacteroides thetaiotaomicron
In short: as §1

Bacteroides uniformis = test system: Bacteroides uniformis
In short: as §1

[2] = test system: Bifidobacterium longum subsp. longum
In short: as §1

Clostridium difficile = test system: Clostridium difficile
In short: as §1

Collinsella aerofaciens = test system: Collinsella aerofaciens
In short: as §1

| SMILES | growth AUC (Akkermansia muciniphila) | growth AUC (Bacteroides caccae) | growth AUC (Bacteroides clarus) | growth AUC (Bacteroides dorei) | growth AUC (Bacteroides stercoris) | growth AUC [1] | growth AUC (Bacteroides uniformis) | growth AUC [2] | growth AUC (Clostridium difficile) | growth AUC (Collinsella aerofaciens) |
| --- | --- | --- | --- | --- | --- | --- | --- | --- | --- | --- |
| CCCN(CCOc1c(Cl)cc(Cl)cc1Cl)C(=O)n1ccnc1 | 1.05 | 0.886 | 0.967 | 0.941 | 1.14 | 0.869 | 0.836 | 0.89 | 0.982 | 1.02 |
| N#Cc1cc(Br)c(O)c(Br)c1 | 1.11 | 0.896 | 0.951 | 0.924 | 0.875 | 0.997 | 0.988 | 1.05 | 0.98 | 0.968 |
| Clc1ccc(Cl)cc1 | 1.01 | 0.991 | 0.989 | 0.899 | 1.08 | 1.01 | 1.01 | 1.07 | 0.987 | 0.972 |
| O=C1CCc2cccc3c2N1CC3 | 1.04 | 0.874 | 0.964 | 0.974 | 1.14 | 0.883 | 0.98 | 1.03 | 1.03 | 0.954 |
| CCc1nn(C)c(C(=O)NCc2ccc(Oc3ccc(C)cc3)cc2)c1Cl | 0.877 | 0.935 | 0.932 | 0.974 | 0.633 | 0.967 | 0.984 | 0.81 | 1.04 | 0.952 |
| Cc1cc(Cl)ccc1N=CN(C)C | 1.01 | 1.01 | 0.995 | 1 | 0.985 | 1.03 | 1.02 | 0.981 | 0.998 | 1 |
| CNC(=O)CSP(=O)(OC)OC | 1.07 | 1.03 | 1.02 | 1.03 | 1.04 | 0.997 | 1.01 | 1.06 | 1.03 | 1.03 |
| CC(C)(C)c1ccc(CSc2cnn(C(C)(C)C)c(=O)c2Cl)cc1 | 0.971 | 0.95 | 0.959 | 0.991 | 1.07 | 0.975 | 0.986 | 0.97 | 0.963 | 0.999 |
| CN(C(=O)COc1nc2ccccc2s1)c1ccccc1 | 1.06 | 0.925 | 1.03 | 0.956 | 1.26 | 0.96 | 0.934 | 1.12 | 0.982 | 1.01 |
| C=CCN=C=S | 0.98 | 0.968 | 0.993 | 1.01 | 0.977 | 1.02 | 1.02 | 0.999 | 1.01 | 1.02 |
| COP(=S)(OC)SC(CC(=O)O)C(=O)O (stereo not given) | 0.974 | 1.01 | 0.963 | 0.986 | 1.06 | 0.991 | 0.99 | 1.01 | 1 | 1.05 |
| CC1(C)C(C=C(Cl)Cl)C1C(=O)OC(C#N)c1cccc(Oc2ccccc2)c1 (mixture of isomers) | 1.14 | 0.963 | 1 | 0.996 | 1.11 | 0.981 | 1.01 | 0.984 | 1.04 | 0.966 |
| CCCCCCCCSC(=O)Oc1cc(Cl)nnc1-c1ccccc1 | 1.01 | 0.983 | 0.983 | 0.99 | 0.981 | 1.02 | 0.91 | 0.966 | 0.981 | 0.973 |
| COP(=S)(Oc1cc(Cl)c(Br)cc1Cl)c1ccccc1 (stereo not given) | 0.925 | 0.949 | 0.928 | 1.02 | 1.44 | 0.98 | 0.993 | 1.02 | 1.03 | 0.976 |
| C[C@@H](Oc1ccc(Oc2ncc(C(F)(F)F)cc2Cl)cc1)C(=O)O | 0.971 | 0.97 | 0.964 | 0.942 | 1.02 | 0.992 | 0.975 | 0.912 | 0.99 | 0.994 |
| O=c1[nH]c2c(c(=O)n1C1CCCCC1)CCC2 | 0.895 | 1.01 | 0.944 | 0.957 | 0.925 | 0.978 | 0.972 | 0.963 | 0.972 | 0.95 |
| O=C(O)c1ccc(=O)[nH]c1 | 1.06 | 1.02 | 1.01 | 1.02 | 0.972 | 0.984 | 1.01 | 1 | 1.01 | 0.977 |
| COc1cc(OC)nc(NC(=O)NS(=O)(=O)c2cc(NC=O)ccc2C(=O)N(C)C)n1 | 0.976 | 1.01 | 0.979 | 0.984 | 1.06 | 0.971 | 1.03 | 1.03 | 1.01 | 1.05 |
| Clc1ccc(Cl)c(Cl)c1 | 1.04 | 0.88 | 1.04 | 1.01 | 1.24 | 1.02 | 0.953 | 0.957 | 0.941 | 0.969 |
| C=CCC1=C(C)C(OC(=O)[C@@H]2[C@@H](C=C(C)C)C2(C)C)CC1=O (stereo not given in full) | 1.01 | 0.983 | 1.02 | 1.05 | 1.08 | 0.96 | 1.01 | 1 | 1.04 | 1.03 |
| CN(C)C(=O)Nc1cccc(C(F)(F)F)c1 | 0.966 | 0.97 | 0.983 | 0.991 | 0.911 | 0.967 | 1.02 | 0.961 | 1.02 | 0.997 |
| Nc1ccncc1 | 0.943 | 0.997 | 0.997 | 1.04 | 1.02 | 0.981 | 0.987 | 0.911 | 1 | 1 |
| COc1nn(CSP(=S)(OC)OC)c(=O)s1 | 1.01 | 1.01 | 1.02 | 0.992 | 1.04 | 1.04 | 1.02 | 1.02 | 0.996 | 1.03 |
| ClC(Cl)=C(c1ccc(Cl)cc1)c1ccc(Cl)cc1 | 1.1 | 0.933 | 0.961 | 0.953 | 1.18 | 0.956 | 1.01 | 1.05 | 0.969 | 0.842 |
| CCNc1nc(NC(C)C(C)C)nc(SC)n1 (stereo not given) | 0.961 | 1.01 | 0.962 | 1 | 1.04 | 0.915 | 0.972 | 0.965 | 1 | 1.05 |
| COc1nc(C)nc(NC(=O)NS(=O)(=O)c2ccccc2CCC(F)(F)F)n1 | 0.874 | 0.985 | 1.01 | 0.992 | 0.978 | 0.948 | 0.978 | 0.966 | 0.992 | 0.966 |
| N#Cc1c[nH]cc1-c1cccc(Cl)c1Cl | 0.905 | 0.819 | 0.9 | 0.871 | 0.884 | 0.835 | 0.816 | 1.09 | 0.901 | 0.935 |
| CCCN(CC1CC1)c1c([N+](=O)[O-])cc(C(F)(F)F)cc1[N+](=O)[O-] | 1.35 | 0.93 | 1.03 | 0.953 | 1.42 | 1 | 1.03 | 1.03 | 0.979 | 0.955 |
| O=C1C2(Cl)C3(Cl)C4(Cl)C(Cl)(Cl)C5(Cl)C3(Cl)C1(Cl)C5(Cl)C24Cl (stereo not given) | 0.849 | 0.0318 (active) | 0.02 (active) | 0.0186 (active) | 0.00866 (active) | 0.0105 (active) | 0.0112 (active) | 0.28 (active) | 0.0161 (active) | 0.0984 (active) |
